A selection: hits, their analogues and other compounds. The true share with any hit is near 3.5%.
mHTT CaM bind – inhibitors of human mutant huntingtin-calmodulin interaction; P42858; AlphaScreen His-mHTT/GST-CaM binding, luminescence; inhibition, % at 15 µM; 3.6% of 190,000 active;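 note: 0% = both proteins with DMSO and 100% = one protein alone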
Pf apPOL inh – Pf-apPOL DNA polymerase inhibition. Recombinant Pf-apPOL, molecular beacon fluorescence, 1.5 h. inhibition, % at 10 µM. 0.25% of 210,000 active. AID 1794808
* hit, by the source's call; . = no result given; ! = not active in a repeat. Cut-off read from the data, not from the text of the source: active = inhibition above about 50%; inactive = the rest.

SMILES	mHTT CaM bind	Pf apPOL inh
C=CCn1c(SCC(=O)Nc2ccc(F)cc2)nnc1-c1cccc(OC)c1	-2	-11
COc1ccc(CCNC(=O)C2CC(c3ccc(F)cc3)=NO2)cc1OC (configuration not stated)	-7	1
COc1cc(C=Nc2ccc(C)cc2O)ccc1O	77*	-4
CC1=CC(C)C(CNCCN2CCNCC2)C(C)C1 (configuration not stated)	2	0
O=C1S/C(=C\c2ccccc2Cl)C(=O)N1c1ccc(O)cc1	74*	-5
Cc1ccc(C)c(C(=O)N(CCn2cccn2)c2nc3c(F)cccc3s2)c1	-11	-6
Cc1nc2cc(N=Cc3ccccc3O)ccc2n1C	8	19
O=C(CN1CCC(c2nnc(C(F)(F)F)o2)CC1)Nc1ccccc1C(F)(F)F	-6	-7
COc1ccc(-n2nc(C(=O)N3CCC(C)CC3)c3ccccc3c2=O)c(OC)c1	0	51*
O=C(NCc1ccc(F)cc1)N1CCn2cccc2C1Cc1ccccc1 (configuration not stated)	22	-5
O=[N+]([O-])c1ccc(N2CCNCC2)cc1NC1C2CC3CC(C2)CC1C3 (configuration not stated)	82*	0
O=C(O)CC(C(=O)O)c1ccco1 (configuration not stated)	-3	.
Cc1ccc(C(=O)Nc2c3c(nn2-c2ccc([N+](=O)[O-])cc2)CS(=O)(=O)C3)cc1[N+](=O)[O-]	31	0
O=C(Nc1cccn2c(C3CCC3)nnc12)C1CCCO1 (configuration not stated)	-1	-2
Cc1nnc(N2C(=O)C(O)=C(C(=O)c3ccco3)C2c2cccc(Oc3ccccc3)c2)s1 (configuration not stated)	56*	-10
Cc1ccccc1/C=C1\C(=O)Nc2ccc(Cl)cc21	85*	-5
Cc1oc2ccn(Cc3cccc(F)c3)c(=O)c2c1C(=O)N1CCCCC1	1	-1
N#C/C(=C\c1ccccc1)c1nc(-c2ccccc2)cs1	-142	-3
CC(C)N1C(=O)C(C)(C(=O)Nc2ccc(F)c(Cl)c2)Oc2cccnc21 (configuration not stated)	100*	-5
Cc1ccc(C(NC(=O)CC(C)C)c2ccc3cccnc3c2O)cc1 (configuration not stated)	34	-2
Cc1c(Cc2ccccc2)sc(NC(=O)Nc2ccccc2)c1C(N)=O	17	-6
CCc1ccc(CNC(=O)C2c3cc(OC)c(OC)cc3C(=O)N3CCc4ccccc4C23)cc1 (configuration not stated)	10	1
N#CC1=C(N)Oc2cc(N)ccc2C1c1cc(Br)cs1 (configuration not stated)	13	-2
CC(=O)N(Cc1nn(C)c2c1CN(C(=O)Nc1cccc(C)c1C)CC2)c1ccccc1	1	1
Nc1c(S(=O)(=O)O)cc(Nc2ccc(Nc3nc(Cl)nc(Nc4ccc(S(=O)(=O)O)cc4)n3)c(S(=O)(=O)O)c2)c2c1C(=O)c1ccccc1C2=O	.	43
SMILES	mHTT CaM bind	Pf apPOL inh
COCC(C)NC(=O)C(c1ccccc1)c1ccccc1 (configuration not stated)	-9	-9
Cc1ccc(NC(=O)Cn2[nH]c3c(cnc4ccc(F)cc43)c2=O)cc1C	-5	7
Cc1nnc(NC(=O)CSc2nnc(NC(=O)C3CCCCC3)s2)s1	8	-1
COc1ccc(OC)c(CNc2cc([N+](=O)[O-])ccc2OC)c1	-3	22
Cc1cccc(N2CC(C(=O)NCc3ccccn3)CC2=O)c1 (configuration not stated)	61*	-14
COc1cc(/C=C2/C(=O)N(c3ccc(C)cc3)N=C2C)c([N+](=O)[O-])cc1OC	49	-7
Cc1ccc(N=Cc2cc3c(cc2[N+](=O)[O-])OCO3)c(C)c1	76*	2
Cc1ccc(C)c(N2CCN(CC3CC4C=CC3C4)CC2)c1 (configuration not stated)	-6	-2
Clc1cccc(-c2cc3ccccn3c2)c1	63*	5
COC(=O)c1cnc2nc(C)ccc2c1Nc1cccc(Cl)c1	11	-5
O=[N+]([O-])c1ccc(N2CCN(CCO)CC2)c2ncccc12	5	-1
CCOC(=O)Oc1c(Cl)cc2oc(=O)sc2c1Br	54*	0
O=[N+]([O-])c1ccc2oc3c(c2c1)CCCC3	-4	-3
CCOc1ccc(C(=O)N2CCCC(C)(C(=O)NCc3ccc(OC)cc3)C2)cc1 (configuration not stated)	2	-3
COCCCNC(=O)c1ccc(CN2C(=O)C3CCCN3C(=O)c3ccccc32)cc1 (configuration not stated)	-1	-5
CCOC(=O)C1CCCN(C(=O)c2cc3c(=O)n(C)c(=O)n(C)c3s2)C1 (configuration not stated)	-7	0
Cc1cc(C)cc(NC(=O)C2CCN(c3c(C#N)cnc4ccccc34)CC2)c1	2	-1
Cc1cc(=O)n(CC(=O)Nc2cccc(Cl)c2)c(N2CCCCC2)n1	17	0
COc1ccc(OC)c(C2N(c3cc(C)on3)C(=O)C3CCCN32)c1 (configuration not stated)	0	-3
CSc1nc(N)c2c3c(sc2n1)CCC3	1	-4
CCOc1ccc(NC(=O)CN(c2ccc(F)cc2)S(C)(=O)=O)cc1	2	-2
O=C1S/C(=C\c2ccc(O)c([N+](=O)[O-])c2)C(=O)N1c1ccccc1	18	-7
O=C(Nc1cccc2ccc(-n3ccnc3)nc12)c1ccccc1Cl	62*	1
Cc1ccc2nc(C3CN(C(=O)c4cc(-c5cccs5)[nH]n4)C3)[nH]c2c1	53*	-4
COc1cc(C2CC(=O)Nc3n[nH]c(-c4ccccc4)c32)ccc1O (configuration not stated)	54*	1
SMILES	mHTT CaM bind	Pf apPOL inh
CCn1c(CC2CCN(C(=O)CC(C)C)C2)nc2cccnc21 (configuration not stated)	-4	-5
COc1ccc(OC)c(NC(=O)N2CCC3(CC2)Nc2cc(F)ccc2-n2cccc23)c1	63*	1
CC1=CCC(c2nnc(C)o2)C(c2ccc([N+](=O)[O-])cc2)C1 (configuration not stated)	0	1
O=C(NCCCOc1cccc2cccnc12)c1ccc2c(c1)OCO2	7	-4
O=C(CSc1cccs1)NC1=NN(c2ccccc2)C(=O)C1	82*	-2
O=C(NC(Nc1ccccc1)C(Cl)(Cl)Cl)c1ccc(F)cc1 (configuration not stated)	-9	-4
O=C(Cc1ccc(Cl)cc1)N1CCc2[nH]cnc2C1c1ccccn1 (configuration not stated)	91*	-20
COc1ccc(NC(=O)N2CCCC(C)(C(=O)NCc3ccc(F)cc3)C2)cc1 (configuration not stated)	0	-4
CC1(C)CC2CC(C)(CN2C(=O)c2ccc(NC(=O)c3ccco3)cc2)C1 (configuration not stated)	15	4
COc1ccccc1CC(=O)NCCCc1ccccc1	-1	-10
